Sampled rows, rich in hits. Any-hit rate of the full collection: about 4.5%.
DAX1 inh-1 – blocks DAX1 repression of SF-1 activated StAR promoter. AID 652010. 1.1% of 370,000 active. HEK293T StAR-luciferase reporter, SF-1/DAX-1 repression relief. inhibition, % at 6.8 µM;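 active = inhibition above the mean over all tested compounds plus 3 SD, cut at about 3.6% in these data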;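 also: 0% = DAX-1 cells with DMSO and 100% = cells lacking DAX-1 with DMSO; higher inhibition means more luminescence from relief of DAX-1 repression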
ssDAF-12 act – activators of S. stercoralis DAF-12 nuclear receptor | HEK293 ssDAF-12/GRIP1 lit1-tk-luc reporter, luminescence; % of 3 µM dafachronic acid response | activation, % at 6.8 µM | 1% of 370,000 active;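 active = activation above the mean over all tested compounds plus 3 SD, cut at about 0.9% in these data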;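 also: 0% = DMSO-only wells and 100% = 3 µM delta7-dafachronic acid wells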
FXN GAA850 act – increases GAA850 frataxin promoter reporter activity; HEK293 lucGAA850 FXN promoter luciferase reporter, 24 h; percent of 10 µM SAHA response; activation, % at 6 µM; 0.56% of 360,000 active; AID 540364;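 active = activation above the average of all compounds screened plus 3 SD, cutoff fixed separately per campaign, cut at about 7.5% in these data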;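 also: 0% = DMSO wells and 100% = 10 µM SAHA wells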
DAX1 inh-2 – inhibits human nuclear receptor DAX1; P51843; HEK293 Gal4-DAX1 luciferase reporter, luminescence; inhibition, % at 6.75 µM; 0.99% of 340,000 active; AID 504766;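 active = inhibition above the mean over all tested compounds plus 3 SD, cut at about 4.2% in these data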;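 also: 0% = DAX1-transfected cells with DMSO and 100% = empty-vector control cells with DMSO; inhibition shows as a rise in luminescence from relieved DAX1 repression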
Target sequence (P51843 207-470 limits assumed): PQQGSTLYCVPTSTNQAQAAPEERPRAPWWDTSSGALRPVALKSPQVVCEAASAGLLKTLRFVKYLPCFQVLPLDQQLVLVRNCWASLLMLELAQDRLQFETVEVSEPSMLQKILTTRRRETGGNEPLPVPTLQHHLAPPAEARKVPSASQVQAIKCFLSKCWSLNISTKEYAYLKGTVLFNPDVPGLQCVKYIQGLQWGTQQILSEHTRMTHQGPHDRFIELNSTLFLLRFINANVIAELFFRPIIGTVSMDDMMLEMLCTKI
hcDAF12 agonist – activators of H. contortus DAF-12 nuclear receptor. HEK293 hcDAF-12 lit1-tk-luc reporter, luminescence; 0% DMSO, 100% Δ7-dafachronic acid. activation, % at 6.8 µM. 1.4% of 370,000 active;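 active = activation above the mean of all tested compounds plus 3 SD, cut at about 5.5% in these data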;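 also: 100% = response to 3 µM Δ7-dafachronic acid high control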
hgDAF-12 ag – agonists of H. glycines DAF-12 nuclear receptor | 1.8% of 370,000 active | activation, % at 6.8 µM | HEK293 GAL4-hgDAF12 UAS-luciferase reporter, agonist luminescence; normalized to butyrate control | AID 687014;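 active = activation above a cutoff set at the mean of all screened compounds plus 3 SD, cut at about 10% in these data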;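 also: 0% = DMSO wells and 100% = sodium butyrate wells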
The depositor's hits bear a star; · = no result shown; ! = repeats disagree.

SMILES | DAX1 inh-1 | ssDAF-12 act | FXN GAA850 act | DAX1 inh-2 | hcDAF12 agonist | hgDAF-12 ag
CCc1cc2ccccc2nc1Cl | 0 | -1 | -1 | 6.1* | 0 | 0
CC(Oc1ccccc1Cl)C(=O)N(Cc1ccco1)C1CCS(=O)(=O)C1 (stereo unspecified) | 1 | 1.6* | 1 | -2 | -1 | -2
CCn1c(=N)n(CC(=O)c2ccc(OC)cc2)c2ccccc21 | 1 | -1 | 2 | 0 | 2 | 0
COc1ccc(-c2nc3ccc(N4CCN(C)CC4)cc3c(=O)[nH]2)cc1 | 1 | -1 | 2 | 5.0* | -1 | 5
COc1ccc(C(CNC(=O)C2CC(=O)N(Cc3ccccc3)C2)N2CCOCC2)cc1 (stereo unspecified) | -2 | -1 | 1 | 0 | -2 | -1
COc1cc2cc(CN(C(=O)NC3CCCCC3)C3CCCC3)c(=O)[nH]c2cc1OC | 0 | -1 | -2 | 0 | 0 | -3
CCOC(=O)c1ccc(N=C2C(=S)N(c3ccc(C(=O)OCC)cc3)C(=N)N2/N=C/c2ccccc2)cc1 | -1 | -1 | 5 | -1 | -1 | 3
COc1ccc(CSc2nnc(SCC(=O)Nc3ccc4c(c3)OCO4)s2)cc1 | 0 | -1 | · | · | -1 | 3
COc1cccc(OC(C)CCN2CCC(C(O)(c3ccccc3)c3ccccc3)CC2)c1 (stereo unspecified) | -1 | 0.9* | · | · | 3 | 1
CCOC(=O)C1=NN(c2cccc(Cl)c2)C2=NC(C)=C(C(=O)OC)C(c3cccs3)N12 (stereo unspecified) | 0 | -2 | 1 | 5.6* | 1 | 2
CN(Cc1c(F)cccc1Cl)C(=O)CCc1c[nH]c2ccccc12 | 0 | -1 | -1 | 6.2* | 0 | 1
COc1ccc(NC(=O)C2=C(C)NC(=S)NC2c2ccc(O)c(OC)c2)cc1 (stereo unspecified) | 0 | -1 | 0 | 0 | 0 | 5
Cc1c(C(=O)Nc2nnc(C(F)(F)F)s2)oc2ccccc12 | 0 | -1 | -1 | 0 | -1 | 1
S=c1nc(-c2ccccc2)c(-c2ccccc2)n[nH]1 | 0 | -1 | 0 | 1 | -1 | 3
COC(=O)C1(Cc2ccc(O)c(CC3OC3(C)C)c2)OC(=O)C(O)=C1c1ccc(O)cc1 (stereo unspecified) | 0 | -1 | 0 | 0 | 3 | 4
COc1ccc(CNc2ccccc2)cc1Br | -1 | 0 | -1 | 1 | -2 | 3
Cc1ccc(NC(=O)NC2CCCCC2)cc1Cl | 2 | 0 | 4 | 3 | 2 | 12*
CCC1=NN=C(c2ccc(F)cc2)C(c2c[nH]c3ccccc23)N1O (stereo unspecified) | -1 | 0.9* | 0 | 0 | 4 | 5
COc1cc(-c2cc(NC=O)c3ncc(-c4ccc(C(C)=O)cc4)n3c2)ccc1O | -1 | -1 | 3 | · | -3 | 11*
O=C(CSc1nc2ccc(Cl)cc2[nH]1)Nc1ccc2[nH]c(=O)[nH]c2c1 | 1 | 1.0* | 4 | 0 | 3 | 0
O=c1c2ccccc2[nH]c(=S)n1CCN1CCc2ccccc2C1 | 0 | -1 | 0 | 4.3* | -1 | -2
COc1ccc(C(=O)NCc2ccncc2)cc1OC | 0 | -2 | -1 | 1 | 0 | -4
COc1ccc(C(=O)Nc2ccc3ccccc3c2)cc1OC | 2 | 0 | 3 | 2 | 2 | 12*
CN(Cc1ccco1)S(=O)(=O)c1ccc2c(c1)CCN2C(=O)CC(C)(C)C | -1 | -1 | · | · | -3 | 4
N#Cc1cccc(CNCC(=O)N2CCC3(CC2)OCCO3)c1 | 0 | -1 | · | · | 0 | -1
SMILES | DAX1 inh-1 | ssDAF-12 act | FXN GAA850 act | DAX1 inh-2 | hcDAF12 agonist | hgDAF-12 ag
O=C1C2CSCN2C(=O)CN1CCCN1CCN(C(c2ccccc2)c2ccccc2)CC1 (stereo unspecified) | 0 | 1.2* | 1 | 0 | 0 | -1
CC1(OC(=O)CCc2ccccc2)C(=O)C=C2C=C(c3ccc(C#N)cc3)N(C3CCCC3)C=C2C1=O (stereo unspecified) | 0 | -1 | 1 | -1 | -1 | -1
CSc1ncccc1C(=O)OCC(=O)c1cc(C)n(C)c1C | 2 | 1 | 5 | 4.3* | 6.4* | 4
O=C(NC1CC1)c1ccc2nc([C@@H]3O[C@H](CO)[C@H](O)[C@H](O)[C@H]3O)[nH]c2c1 | 1 | -1 | 1 | · | 0 | -3
CC(=O)c1cccc(OCc2cc(C(=O)N3C[C@@H](C)O[C@@H](C)C3)no2)c1 | 4.2* | -1 | 3 | 2 | 0 | 8
O=C(O)CN1C(=O)CSc2ccccc21 | 0 | -1 | 1 | 0 | 0 | 2
CN(CCCC1CCCC1)C(=O)CCc1nnc(-c2ccccc2)o1 | 1 | 0 | 5 | 5.4* | 3 | 12*
OC(CNCc1ccccc1)c1ccccc1 (stereo unspecified) | 0 | -1 | 2 | 4.5* | -1 | 4
O=C(N/N=C/c1ccccn1)c1ccc(NC(=O)c2ccccc2Cl)cc1 | -1 | -1 | -2 | -2 | -2 | 0
O=S(=O)(Nc1cccc(-c2ccc(N3CCCCCC3)nn2)c1)c1ccc(C(F)(F)F)cc1 | 0 | 0 | 3 | 0 | 6.4* | 5
CCN(CC)S(=O)(=O)c1cccc(C(=O)NNC(=O)C2=NN(c3ccccc3)C(=O)CC2)c1 | -1 | -1 | 0 | 0 | 0 | 2
C/C(=N\OC(=O)NC(C)C)c1sc(-c2ccc(Cl)cc2)nc1C | 1 | -1 | 2 | 0 | 1 | 5
Cc1ccc2c(c1)N(CCCC(=O)N(C)Cc1ccccc1F)C(=O)CO2 | 0 | -1 | · | · | 0 | 0
COc1ccc(-c2nc(-c3ccc(C(=O)O)cc3)no2)cc1 | 3.9* | 0 | 4 | 0 | 6.9* | 12*
Cc1noc(C(=O)Nc2cccc(O)c2)c1Cl | 1 | 0 | 0 | 0 | 5.6* | 4
COC(=O)c1ccccc1NC(=S)NC(=O)c1ccccc1 | 2 | -1 | 2 | 0 | -2 | 3
COc1cccc(CNC(=O)CN(C)S(=O)(=O)c2ccc(Br)s2)c1 | 0 | -1 | 0 | 10* | -3 | 0
CC(=O)Nc1ccc(S(=O)(=O)N[C@@H](C)C(=O)OCC(=O)c2ccc(Br)s2)cc1 | 1 | -1 | 1 | 8.1* | 0 | 0
COC(=O)c1ccc2nc(-c3ccco3)c(Cc3ccccc3C(F)(F)F)n2c1 | -1 | -1 | · | · | -1 | -5
CN1/C(=C\C(=O)c2cccs2)C(C)(C)c2ccccc21 | 0 | -1 | 1 | 0 | 0 | 1
COc1cccc(NC(=O)n2ccc3ccc(-c4ccc5cc[nH]c5c4)cc32)c1 | -2 | -1 | · | · | -1 | 1
COc1cc(Cl)c(C)cc1NC(=O)c1cccc(OC)c1OC | 1 | -1 | 7 | 0 | 0 | 11*
COc1ccc(N=Nc2c(C)[nH]c3ccccc23)cc1 | -1 | -1 | 5 | -1 | 3 | 4
N#Cc1cccc(C(=O)C(=O)N2CCN(C(=O)OCc3ccccc3)CC2)c1 | 0 | -1 | · | · | 1 | 0
O=C(Nc1ccc(Cl)cn1)Nc1ccccc1F | 0 | 1.6* | 2 | 6.9* | 1 | 8
Cc1ccc2c(c1)sc1nc(=O)n(-c3ccccc3)c(=O)n12 | 2 | -1 | 5 | 3 | 2 | 12*
c1cc(-c2cc3nc(NC4CCCCC4)ccn3n2)ccc1OCCN1CCOCC1 | -1 | -1 | -3 | · | 1 | 1
O=Cc1ccc(OCc2cccc(C(F)(F)F)c2)cc1O | -1 | 0 | 0 | 7.2* | -1 | 3
